Records with an inconclusive call do not appear. Activity calls are given as the source filed them. How the source made its calls: active means hit-call score of the fitted dose curve at least 0.9, where 1 is the maximum; inconclusive means response in the unintended direction; inactive means score below 0.9.
Each molecule was assayed against human Chymotrypsin Serine Peptidase, ELANE (gene 1991) (UniProt P08246) (assay: ERF_FR_ENZ_hELANE: Eurofins (ERF) Enzymatic Neutrophil Elastase LeadHunter Assay for human Chymotrypsin Serine Peptidase).
Description: ERF_FR_ENZ_hELANE is a biochemical, single-readout assay that uses extracted gene-proteins in a cell-free assay. Measurements were taken 0.5 hour after chemical dosing in a 96-well plate. See Neutrophil Elastase Human Chymotrypsin Serine Peptidase Enzymatic Assay, Cerep.ERF_FR_ENZ_hELANE is an assay component calculated from the ERF_FR_ENZ_hELANE assay. It is designed to measure enzyme activity using a type of enzyme reporter as detected by absorbance with spectrophotometry technology.Data from the assay component ERF_FR_ENZ_hELANE was analyzed at the assay endpoint, ERF_FR_ENZ_hELANE, in the positive analysis fitting direction relative to DMSO as the negative control and baseline of activity. Using a type of enzyme reporter, loss-of-signal activity can be used to understand changes in enzymatic activity as they relate to gene ELANE. To generalize the intended target to other relatable targets, this assay endpoint is annotated to the protease intended target family, where the subfamily is serine peptidase.
Human cells are incubated for 30 minutes at 37 C with MeOSAAPV-pNa (0.4 mM) as sunstrate and 3',4'dichloroisocoumarin as control inhibitor. Test Sample Requirements: Minimum for 1) Screen: 60 ul of 10 mM stock -OR- 1 mg (pre-weighed) for 10 uM final testing. 2) Dose Response: 90 ul of 10 mM stock -OR- 1 mg (pre-weighed) for a top concentration at 10 uM.

human Chymotrypsin Serine Peptidase, ELANE (gene 1991), sequence (P08246 whole entry, looked up): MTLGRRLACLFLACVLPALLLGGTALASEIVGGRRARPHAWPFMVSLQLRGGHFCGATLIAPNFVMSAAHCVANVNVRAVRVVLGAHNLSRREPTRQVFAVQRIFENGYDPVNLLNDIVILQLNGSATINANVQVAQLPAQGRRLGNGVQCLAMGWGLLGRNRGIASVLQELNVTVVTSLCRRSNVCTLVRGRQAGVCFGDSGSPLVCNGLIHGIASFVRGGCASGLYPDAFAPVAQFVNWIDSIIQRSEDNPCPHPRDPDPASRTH

| Compound | outcome | AC50 |
| --- | --- | --- |
| COc1cc(/C=C/C(=O)CC(=O)/C=C/c2ccc(O)c(OC)c2)ccc1O | inactive |  |
| O=C(/C=C/c1ccc(O)cc1)CC(=O)/C=C/c1ccc(O)cc1 |  | 8.6 µM (active) |
| COc1cc(CCC(=O)CC(=O)CCc2ccc(O)c(OC)c2)ccc1O | inactive |  |

Source: PubChem BioAssay AID2284095 (EPA ToxCast)
